In the library only some 12% were active in any assay of this set; here they are far more common.
BAZ2B block = qHTS Assay for Inhibitors of BAZ2B. AlphaScreen BAZ2B-H3K14Ac peptide displacement. Potency, µM (top dose mostly 114 µM), inactives show at the top dose activity change, negative = inhibition, actives largely listed as inhibitors. 360,000 tested, 4.4% active. Bromodomain adjacent to zinc finger domain protein 2B (Homo sapiens), Q9UIF8; further: on the % scale 0 is the no-effect control and ±100 the full control effect; nearly all actives have a fitted effect of over 60% in size
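AlphaScreen luminescence quantifies BAZ2B engagement of H3K14Ac peptide; the protein and biotinylated peptide are both at 50 nM final, buffer PBS pH 7.4 with 0.01% Tween-20, all steps at room temperature.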
Sfp inh = qHTS Assay for Inhibitors of Bacillus subtilis Sfp phosphopantetheinyl transferase (PPTase). 310,000 tested, 3.5% active. 4'-phosphopantetheinyl transferase ffp (Bacillus subtilis), Q9F4F7. Biochemical Sfp PPTase activity, qHTS. Potency, µM, for the others: largest response in the series, negative = inhibition, usual class: inhibitors;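 further: the enzyme is Sfp with the accession as filed and its product quenches rhodamine fluorescence; 0% = enzyme reaction without inhibitor and -100% = no enzyme wells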
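Step 1, compound plus 15 nM Sfp-PPTase, 15 min, room temperature. Step 2, add rhodamine-CoA (5 uM) and BHQ-2-YbbR (12.5 uM). Step 3, read 525/598 nm fluorescence at 0 and 30 min.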
JMJD2A Tudor = qHTS Assay for Inhibitors of JMJD2A-Tudor Domain | 390,000 tested, 4.4% active | Potency, µM (doses to about 114 µM), for the others: at the highest dose activity change, negative = inhibition, most hits filed as inhibitors | AlphaScreen JMJD2A-Tudor / H3K4me3 peptide binding | Lysine-specific demethylase 4A (Homo sapiens), O75164; further: on the % scale 0 is the no-effect control and ±100 the full control effect; nearly all actives have a fitted effect of over 50% in size
L3MBTL1 inh = qHTS Assay for the Inhibitors of L3MBTL1; AlphaScreen L3MBTL1–H3K9me1 peptide binding; Potency, µM (doses to about 57.1 µM), for the others: at the highest dose activity, negative = inhibition, usual class: inhibitors; 230,000 tested, 0.66% active; AID 485360, 2010; further: on the % scale 0 is the no-effect control and ±100 the full control effect; nearly all actives have a fitted effect of over 60% in size
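AlphaScreen proximity signal between nickel-chelate acceptor and streptavidin donor beads (final 10 ug/mL) reports binding of 50 nM L3MBTL1 to 75 nM biotin-H3 K9me1 peptide; complex incubated with compounds 30 min at room temperature; cefsulodin titration as control.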
HP1b binding inh = HTS for Inhibitors of HP1-beta Chromodomain Interactions with Methylated Histone Tails. 390,000 tested, 0.56% active. Potency, µM (highest dose often 114 µM), without a hit: top-dose activity change, negative = inhibition, actives largely listed as inhibitors. AlphaScreen HP1-beta / biotin-H3K9me3 peptide binding. Chromobox protein homolog 1 (Homo sapiens), P83916; further: nearly all actives have a fitted effect of over 70% in size
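HP1-beta protein (50 nM final) preincubated 30 min at room temperature with biotinylated H3(1-18)K9me3 peptide (50 nM) in PBS pH 7.4, 0.01% Tween-20, then compound added for 30 min. AlphaScreen streptavidin donor/nickel chelate acceptor beads (10 ug/mL final), 30 min dark, luminescence read.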
G9a inh = qHTS Assay for Inhibitors of Histone Lysine Methyltransferase G9a; Histone-lysine N-methyltransferase EHMT2 (Homo sapiens), Q96KQ7; G9a H3K9 monomethylation, AlphaScreen, 2 h; Potency, µM (doses to about 102 µM), inactives show at the top dose activity, negative = inhibition, actives largely listed as inhibitors; 350,000 tested, 8.8% active; further: on the % scale 0 is the no-effect control and ±100 the full control effect; nearly all actives have a fitted effect of over 75% in size
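Using a bead-based AlphaScreen, monomethylated H3K9 product from 2 h room-temperature reactions (G9a 20 nM, peptide 500 nM, SAM 20 uM) was detected with 0.5 ug/mL rabbit anti-H3K9me1 antibody.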
An asterisk follows results filed as active; ? = inconclusive; · = no result shown; [ ] = dose if it differs, or a comment. The call rests on the fitted dose curve; in most records, active means well fitted curve in the direction sought with a large enough effect; inconclusive means small, poorly fitted or top-dose-only effect, or another doubt; inactive means no such curve, though single readings can be large; an effect the other way counts as inactive or inconclusive. Potency means the concentration at half of the fitted maximal effect.

SMILES | BAZ2B block | Sfp inh | JMJD2A Tudor | L3MBTL1 inh | HP1b binding inh | G9a inh
O=C(Nc1cccc2ncccc12)c1ccccc1F | -16% | 19% | 8% | -4% | 23% | 58%
CC(=O)c1cccc(NC(=O)CSc2ccc(-c3ccco3)nn2)c1 | -38% | 20µM* | ? | · | -2% | 32µM*
C=C(c1ccccc1O)n1ccnc1 | -2% | 4% | -8% | · | 25% | 11%
Cc1cc(S(=O)(=O)NC2CCCCC2)ccc1-n1cnnn1 | -12% | 2% | 8% | 4% | 18% | ·
CCn1c(C(C)NC(=O)c2ccccc2C)n[nH]c1=S (stereo not given) | -12% | 15% | ? | 9% | 45% | ·
COc1cc(/C=N/n2c(COc3ccccc3)n[nH]c2=S)cc(Br)c1O | -29% | ? | 13µM* | · | -19% | 1.3µM*
Cc1ccc(OCc2nnc(SCc3cc(=O)[nH]c4ccccc34)n2-c2ccccc2)cc1 | -34% | ? | ? | -12% | -38% | ?
Cc1ccc(NC(=O)CN(C)CC(=O)Nc2ccccc2Oc2ccccc2)cc1 | 25µM* | ? | 3.5µM* | 11% | 18µM* | 35µM*
CC(=O)OC[C@H]1O[C@@H](O/N=C/[C@@H](C)[C@H](OCc2ccccc2)C(C)C)[C@H](OC(C)=O)[C@@H](OC(C)=O)[C@@H]1OC(C)=O | -9% | 1% | · | -6% | · | 50µM*
COc1ccc(-c2nc(SCC(=O)NCc3ccco3)c(-c3ccccc3)[nH]2)cc1OC | ? | ? | ? | · | -12% | 45µM*
Cc1ccc(C)n1-c1sccc1C(=O)O | 18µM* | 50µM* | ? | · | ? | 13µM*
CCOC(=O)c1nc(Nc2ccc(C(=O)O)cc2)c2ccccc2n1 | -7% | 8% | 28µM* | 3% | 9% | 40µM*
COc1ccc(/C(O)=C2/C(=O)C(=O)N(c3ccccn3)C2c2cccc(Cl)c2)cc1 (stereo not given) | -20% | 27% | -31% | · | 12% | 79µM*
CC1(C)Cc2c(sc(NC(=O)C(=O)N3CCCC3)c2C#N)CO1 | -33% | ? | ? | · | 4% | 28µM*
Cc1ccnc(NC(=O)COC(=O)c2ccc(F)cc2F)n1 | -31% | -5% | -18% | ? | 31% | -1%
CC(C)(C)Nc1c(-c2ccc(O)cc2)nc2ccc(Cl)cn12 | ? | 63µM* | -3% | -25% | 43% | ·
CCOc1ccccc1-c1nnc2n1N=C(c1ccc(OC)cc1)CS2 | · | -24% | -26% | · | · | ·
CCCn1c(N)cc(=O)n(CCC)c1=O | -2% | 18% | 5% | 2% | 46% | -3%
O=C(Nc1cccnc1)c1ccc(Cl)c(S(=O)(=O)N2CCCC2)c1 | -8% | 0% | -21% | · | 41% | ?
COc1ccc(NC(=O)CSCC(=O)N2CCN(C(=O)c3ccco3)CC2)cc1 | -3% | · | -7% | -2% | 29% | 4%[59 µM]
CCOc1ccc(N2C(=O)CC(N)C2=O)cc1 (stereo not given) | 0% | -24% | -11% | ? | -24% | 7.9µM*
CCOC(=O)c1ccc(S(=O)(=O)N2CCN(C3CCCC3)CC2)cc1 | -19% | 18µM* | -14% | -21% | 20% | -10%
Clc1cccc(OCCN2CCCC2)c1 | -1% | 12% | -10% | -1% | 26% | ?
CC(C)C(=O)Nc1cccc(NC(=O)c2cccc(F)c2)c1 | -1% | 10% | -8% | 6% | 42% | 5%
CNC(=O)N(O)C1N(/N=C/c2cc(Br)ccc2O)C(=S)SC1(C)C (stereo not given) | ? | 79µM* | ? | · | -7% | 16%
CCc1ccc(NC(=S)Nc2cccc3cnccc23)cc1 | ? | 22µM* | -15% | ? | -4% | 45µM*

From PubChem BioAssay
